Compound activity as filed in PubChem BioAssay.
Compounds with a hit are over-represented: about 6.5% of the library has one in this group of screens.
MK inhibit: inhibitors of Streptococcus pneumoniae mevalonate kinase | purified MK, PK/LDH-coupled NADH absorbance 340 nm | inhibition, % at 10 µM | hit rate 0.48% among 65,000;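 active = ranked among the strongest by inhibition in the single 10 µM screen, a fixed top-ranked set picked for dose follow-up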
NADH enzymes: inhibitors of enzymes used to reach an NAD/NADH endpoint; AID 774; hit rate 0.02% among 65,000; coupled PK/LDH NADH assays, four targets; IC50, µM (top dose mostly 10 µM);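 active = single-dose screening hits from any of four coupled enzyme assays that gave an IC50 when retested across doses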;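 also: the DPM-DC format reads NADH fluorescence rather than 340 nm absorbance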
Spn DPM-DC inh: S. pneumoniae DPM-DC inhibition; purified DPM-DC, PK/LDH coupled NADH fluorescence; AID 556; calls only at 10 µM; hit rate 0.49% among 65,000;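 active = the 320 compounds with the highest percent inhibition in the single-dose primary screen, excluding strongly autofluorescent ones, cut at about 32% in these data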;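 also: kinetic rate of NADH fluorescence loss reporting ADP formed by the decarboxylase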
Abs 340nm: compounds absorbing at 340 nm; AID 708; fold change at 10 µM; compound absorbance at 340 nm, fold over control; 65,000 tested, under 10 active;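 active = at 10 µM dose, initial 340 nm absorbance at least 2 fold that of control wells; inactive = change under 2 fold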;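 also: initial absorbance extrapolated from kinetic A340 decline of NADH oxidation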
Autofluor 339: intrinsic fluorescence of library compounds, ex339/em460 – biochemical, MLSMR library, data from DPM-DC assay, artefact control, profiling panel; fluorescence fold increase at 10 µM; compound autofluorescence, ex339/em460 nm, NADH buffer; stronger effect = higher value; 1 = no-compound wells, NADH background; hit rate 5.5% among 65,000;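 active = at 10 µM, mean starting fluorescence two-fold or more over control wells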;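 also: signal is the first read of a kinetic run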
Spn PMK inh: blocks S. pneumoniae phosphomevalonate kinase; purified PMK, PK/LDH-coupled NADH absorbance 340 nm; inhibition, % at 10 µM; hit rate 0.49% among 65,000; AID 539;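 active = top-ranked compounds by inhibition in the single 10 µM screen, taking a fixed number of the strongest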
Of the large screens only hits and unclear results are named; the others gave an inactive call.

COc1ccc(-c2cc3nc4c(c(N5CCC6(CC5)OCCO6)n3n2)CCCC4)cc1	Autofluor 339 2
Cc1ccc(C2CC(c3cccs3)n3nc(N)nc3N2)cc1 (configuration not stated)	Autofluor 339 2.26 (not shown: Spn DPM-DC inh)
CN1CCN(c2ncnc3c2[nH]c2ccc(F)cc23)CC1	Autofluor 339 2.3 (not shown: Spn DPM-DC inh)
COc1ccc(C(=O)N2CCN(C(=O)CC(C)C)CC2)cc1OC	none
CCCCN(C)C(=O)CS(=O)(=O)Cc1nc(-c2cccc(OC)c2)oc1C	none
COc1cc2[nH]c(=O)n(CCC(=O)NC3CCCC3)c(=O)c2cc1OC	Autofluor 339 2
Cc1sc2nc3n(c(=O)c2c1C)Cc1ccccc1-3	Autofluor 339 3.7 (not shown: Spn DPM-DC inh)
CCOCC(=O)Nc1c(C(=O)Nc2ccc(OC)cc2OC)oc2ccccc12	Autofluor 339 2.4 (not shown: Spn DPM-DC inh)
CCOC(=O)c1sc(NC(=O)COC(=O)Cn2cnc3ccccc32)c(C(=O)OCC)c1C	none
Cc1ccc(-c2nn3c(C)nnc3s2)cc1NCc1c(F)cccc1Cl	Autofluor 339 2.3
O=C(O)c1nc2ccccc2nc1C(=O)O	none (no result: MK inhibit)
COc1ccc(S(=O)(=O)Nc2ccc3oc(C)c(C(=O)O)c3c2)cc1	none
COc1ccccc1OCC(=O)Nc1cccc(-c2nc3ccccc3o2)c1	none
CCOC(=O)C1CCCN(Cc2ccccc2OCC)C1 (configuration not stated)	MK inhibit 41
COc1ccccc1-c1nnc(NC(=O)C(C)SC2=NCCS2)s1 (configuration not stated)	none
O=c1c2c(nc3c(-c4cccc5ccccc45)c[nH]n13)CCC2	Autofluor 339 3.6 (not shown: Spn DPM-DC inh)
COCCN1Cc2cccc(C(=O)NCc3ccc4c(c3)OCO4)c2C1=O	none
Cc1nn(-c2ccccc2)c(N2CCCC2)c1/C=N/n1cnc2scc(-c3ccccc3)c2c1=O	Autofluor 339 3.5
CCOCCCNC(=O)C1CCN(C(=O)Nc2ccc(Cl)cc2)CC1	none
CCCc1cc(=O)[nH]c(SCC(=O)NC2CCCCC2)n1	none
Cc1ccccc1N(CC(=O)NCC1CCCO1)C(=O)C1(C)CC(=O)N=C2C=CC=CN21 (configuration not stated)	Autofluor 339 3.3 (not shown: Spn DPM-DC inh)
Nc1cccc(-c2nc3ccccc3[nH]2)c1	Autofluor 339 2.2 (not shown: Spn DPM-DC inh)
O=C(CSc1nnc(-c2ccc(Cl)s2)o1)N1CCc2ccccc21	Autofluor 339 2
CCOC(=O)CC(=O)CSc1ccc2nnc(-c3ccc(C)cc3)n2n1	Spn DPM-DC inh active
COc1ccccc1N1CCN(S(=O)(=O)c2ccc(Cl)s2)CC1	none
CCC(C)NC(=O)C1CCN(c2nc(C)cc(C)n2)CC1 (configuration not stated)	none
CCOC(=O)c1cc2c(=O)n3ccccc3nc2n(CCCOC)c1=NC(=O)C(C)(C)C	Autofluor 339 2.4 (not shown: Spn DPM-DC inh)
O=C(C1CCCN(S(=O)(=O)c2cnc[nH]2)C1)N1CC(=O)N(CCc2ccccc2)C(=O)C1 (configuration not stated)	none
Cc1cnc(SCCc2ccncc2)nc1C	Spn DPM-DC inh active
CCc1cc(=O)oc2c(C)c(O)c(CN3CCCCC3)cc12	Autofluor 339 3.9 (not shown: Spn DPM-DC inh)
CCn1c(CNC(=O)c2ccco2)nnc1SCC(=O)Nc1cc(C(F)(F)F)ccc1Cl	none
CCOC(=O)c1cc2c(=O)n3cccc(C)c3nc2n(CCOC)c1=NC(=O)c1ccncc1	Autofluor 339 2.02
CCN(CC)C(=O)c1sc2nc(-c3ccncc3)[nH]c(=O)c2c1C	Autofluor 339 5 (not shown: Spn DPM-DC inh)
Oc1ccccc1-c1nc(NCC2CCCO2)c2ccccc2n1 (configuration not stated)	none
CCOc1ccc2[nH]c(=O)c(C(c3nnnn3C3CCCCC3)N3CCN(C)CC3)cc2c1 (configuration not stated)	Autofluor 339 4.44 (not shown: Spn DPM-DC inh)
COc1ccccc1NC(=O)c1sc2nc(-c3ccco3)ccc2c1N	Autofluor 339 3.8 (not shown: Spn DPM-DC inh)
COc1ccc(CNC(=O)c2cc3c(=O)n4ccccc4nc3n(Cc3ccco3)c2=N)cc1	none
